Measurements as given in PubChem BioAssay (Tox21).
Inconclusive results are not listed. Calls of active or inactive are those of the source. Unless noted, the call rests on the fitted dose curve; in most records, active means well fitted curve in the direction sought with a large enough effect in the repeat runs; inconclusive means weak or mixed curves; inactive means no such curve, though single readings can be large; an effect the other way counts as inactive or inconclusive.

How the values were obtained:
[1] = molecular target: Peroxisome proliferator-activated receptor delta (Homo sapiens) (UniProt Q03181); assay: qHTS assay to identify small molecule agonists of the peroxisome proliferator-activated receptor delta (PPARd) signaling pathway (AID 743212; calls by dose curve)
Peroxisome proliferator-activated receptor delta (Homo sapiens), sequence (Q03181 whole entry, looked up): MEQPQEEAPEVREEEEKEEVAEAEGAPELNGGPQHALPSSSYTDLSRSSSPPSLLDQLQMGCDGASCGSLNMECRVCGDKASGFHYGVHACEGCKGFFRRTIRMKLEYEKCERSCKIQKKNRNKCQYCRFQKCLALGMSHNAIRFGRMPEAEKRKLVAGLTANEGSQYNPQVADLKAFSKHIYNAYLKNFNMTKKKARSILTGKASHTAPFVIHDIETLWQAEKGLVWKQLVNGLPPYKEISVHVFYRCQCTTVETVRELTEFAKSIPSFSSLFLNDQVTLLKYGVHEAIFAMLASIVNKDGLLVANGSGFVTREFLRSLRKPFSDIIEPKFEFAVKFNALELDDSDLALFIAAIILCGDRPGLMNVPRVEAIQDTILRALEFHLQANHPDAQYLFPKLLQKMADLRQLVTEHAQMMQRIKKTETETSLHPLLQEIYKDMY
Procedure, shortened: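 HEK293H PPARd-bla cells; 5 h preincubation 37 C/5% CO2; compound (DMSO) 37 C; LiveBLAzer B/G FRET substrate 2 h RT; fluorescence intensity.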

[2] = qHTS assay to identify small molecule antagonists of the peroxisome proliferator-activated receptor delta (PPARd) signaling pathway - cell viability counter screen (AID 743213); further: nearly all actives have a fitted effect of over 50% in size
Procedure, shortened: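 In this counter screen, HEK293H cells carrying a UAS-beta-lactamase reporter are co-treated with test compounds and 300 nM L165041 (final) for 17 h at 37 C; cell viability is quantified by CellTiter-Glo luminescence.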

[3] = molecular target: Peroxisome proliferator-activated receptor delta (Homo sapiens) (UniProt Q03181); assay: qHTS assay to identify small molecule antagonists of the peroxisome proliferator-activated receptor delta (PPARd) signaling pathway (AID 743215; active means well fitted inhibition curve with a large enough effect in the signal ratio in the repeat runs, not every such curve was filed as active; the % refers to the signal ratio;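 further: cells stimulated with agonist L165041 at 300 nM final during compound exposure; series mostly up to about 62 µM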)
Procedure, shortened: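 Read-out is beta-lactamase FRET fluorescence, measured 2 h after substrate addition at room temperature. Beforehand, UAS-bla HEK293H cells carrying the PPARd reporter were exposed to compounds with L165041 at 300 nM final for 17 h at 37 C.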

[4] = molecular target: Bile acid receptor (Homo sapiens) (UniProt Q96RI1); assay: qHTS assay to identify small molecule antagonists of the farnesoid-X-receptor (FXR) signaling pathway (AID 743217; active means well fitted inhibition curve with a large enough effect in the signal ratio in the repeat runs, not every such curve was filed as active; the % refers to the signal ratio)
Bile acid receptor (Homo sapiens), sequence (Q96RI1 whole entry, looked up): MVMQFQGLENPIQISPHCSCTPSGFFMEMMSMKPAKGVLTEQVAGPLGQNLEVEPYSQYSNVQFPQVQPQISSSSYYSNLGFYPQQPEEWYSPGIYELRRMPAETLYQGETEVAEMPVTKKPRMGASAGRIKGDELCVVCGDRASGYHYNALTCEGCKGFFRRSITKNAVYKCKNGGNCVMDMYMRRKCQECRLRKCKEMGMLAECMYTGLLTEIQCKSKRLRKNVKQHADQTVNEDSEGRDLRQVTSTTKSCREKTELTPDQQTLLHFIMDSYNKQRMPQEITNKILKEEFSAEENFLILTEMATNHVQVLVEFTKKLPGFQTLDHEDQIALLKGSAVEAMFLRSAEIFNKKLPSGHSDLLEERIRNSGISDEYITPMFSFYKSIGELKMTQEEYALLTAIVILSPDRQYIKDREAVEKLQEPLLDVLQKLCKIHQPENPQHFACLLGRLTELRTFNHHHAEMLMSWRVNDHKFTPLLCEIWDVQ
Procedure, shortened: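 HEK 293T FXR-UAS-bla, 5000 cells/well; compound + CDCA 50 uM final; 16 h, 37 °C; B/G FRET substrate 2 h RT; fluorescence.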

[5] = qHTS assay to identify small molecule agonists of the farnesoid-X-receptor (FXR) signaling pathway - cell viability counter screen (AID 743218); further: nearly all actives have a fitted effect of over 45% in size
Procedure, shortened: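 HEK 293T FXR-bla cells; 5 h pre-incubation, 16 h compound exposure at 37 C; LiveBLAzer substrate 2 h RT, then CellTiter-Glo 30 min RT, luminescence.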

[6] = molecular target: Bile acid receptor (Homo sapiens) (UniProt Q96RI1); assay: qHTS assay to identify small molecule agonists of the farnesoid-X-receptor (FXR) signaling pathway (AID 743220; active means well fitted activation curve with a large enough effect in the signal ratio in the repeat runs, not every such curve was filed as active; the % refers to the signal ratio)
Procedure, shortened: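 Beta-lactamase reporter under UAS control in GeneBLAzer FXR HEK 293T cells (5000/well) measured with LiveBLAzer FRET substrate after 2 h at room temperature. Compound exposure lasted 16 h at 37C.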

[7] = qHTS assay to identify small molecule antagonists of the farnesoid-X-receptor (FXR) signaling pathway - cell viability counter screen (AID 743221; active means well fitted cell-killing curve with a large enough effect in the repeat runs, not every such curve was filed as active; further: nearly all actives have a fitted effect of over 50% in size)
Procedure, shortened: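 Quantitative HTS of the Tox21 10K library run in parallel with the beta-lactamase reporter read. HEK 293T cells carrying a UAS-driven bla reporter got compound and 50 uM CDCA (final) for 16 h; ATP-based luminescence followed.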

[8] = molecular target: Vitamin D3 receptor (Homo sapiens) (UniProt P11473); assay: qHTS assay to identify small molecule agonists of the vitamin D receptor (VDR) signaling pathway (AID 743222; calls by dose curve)
Vitamin D3 receptor (Homo sapiens), sequence (P11473 whole entry, looked up): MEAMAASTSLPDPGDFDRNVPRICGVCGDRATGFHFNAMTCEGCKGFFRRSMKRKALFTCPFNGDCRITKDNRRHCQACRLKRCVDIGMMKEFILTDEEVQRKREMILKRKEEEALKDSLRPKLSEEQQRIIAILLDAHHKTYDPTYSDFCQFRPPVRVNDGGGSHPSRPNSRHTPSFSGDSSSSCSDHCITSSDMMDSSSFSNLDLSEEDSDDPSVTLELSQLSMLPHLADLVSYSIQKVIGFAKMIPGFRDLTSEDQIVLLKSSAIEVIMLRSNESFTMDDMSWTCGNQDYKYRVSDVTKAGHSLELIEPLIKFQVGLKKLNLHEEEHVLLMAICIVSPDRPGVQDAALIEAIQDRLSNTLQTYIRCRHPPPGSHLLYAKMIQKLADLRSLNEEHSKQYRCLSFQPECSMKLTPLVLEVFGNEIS
Procedure, shortened: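 VDR-bla cells, 2,000/well; 4 h preincubation 37C; cpd (DMSO) 16 h; LiveBLAzer B/G substrate 2 h RT; fluorescence intensity read.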

[9] = qHTS assay to identify small molecule agonists of the vitamin D receptor (VDR) signaling pathway - cell viability counter screen (AID 743224); further: series mostly up to about 63 µM; nearly all actives have a fitted effect of over 50% in size
Procedure, shortened: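 Luminescence from CellTiter-Glo, read after 30 min at room temperature, reports viability of VDR-bla cells treated with compounds for 16 h at 37C in the wells used for the beta-lactamase FRET read.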

[10] = molecular target: Vitamin D3 receptor (Homo sapiens) (UniProt P11473); assay: qHTS assay to identify small molecule antagonists of the vitamin D receptor (VDR) signaling pathway (AID 743223; active means well fitted inhibition curve with a large enough effect in the signal ratio in the repeat runs, not every such curve was filed as active; the % refers to the signal ratio)
Procedure, shortened: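 Fluorescence from LiveBLAzer B/G FRET substrate, read after 2 h at room temperature, reflects beta-lactamase reporter activity in VDR-bla cells treated 16 h at 37C with compounds and agonist 1alpha,25-dihydroxyvitamin D3 (3 nM final).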
On the % scale 0 is the no-effect control and ±100 the full control effect.

O=C(O)C(Cl)Br (centres undefined)
inactive: outcome [1] | Potency [2] | Potency [3] | outcome [4] | Potency [5] | outcome [6] | Potency [7] | outcome [8] | Potency [9]

NNC(N)=O
inactive: outcome [1] | Potency [2] | Potency [3] | outcome [4] | Potency [5] | outcome [6] | Potency [7] | outcome [8] | Potency [9]

CN(C)CCN(C)C
inactive: outcome [1] | Potency [2] | Potency [3] | outcome [4] | Potency [5] | outcome [6] | Potency [7] | outcome [10] | Potency [9]

BrCc1ccc(Br)cc1
inactive: outcome [1] | Potency [2] | Potency [3] | outcome [4] | Potency [5] | outcome [6] | Potency [7] | outcome [8] | outcome [10] | Potency [9]

O=C1CCCCC1Cl (centres undefined)
inactive: outcome [1] | Potency [2] | Potency [3] | outcome [4] | Potency [5] | outcome [6] | Potency [7] | outcome [8] | outcome [10] | Potency [9]

CC(C)(N)Cc1ccccc1Cl
inactive: outcome [1] | Potency [2] | Potency [3] | outcome [4] | Potency [5] | outcome [6] | Potency [7] | outcome [10] | Potency [9]

CCOC(=O)c1ncn2c1CN(C)C(=O)c1c(I)cccc1-2
inactive: outcome [1] | Potency [2] | Potency [3] | outcome [4] | Potency [5] | outcome [6] | Potency [7] | outcome [8] | Potency [9]

O=C1CC(=O)NC(=O)N1
inactive: outcome [1] | Potency [2] | Potency [3] | outcome [4] | Potency [5] | outcome [6] | Potency [7] | outcome [8] | outcome [10] | Potency [9]

Clc1ccc(C(Cl)(Cl)Cl)cn1
inactive: outcome [1] | Potency [2] | Potency [3] | outcome [4] | Potency [5] | outcome [6] | Potency [7] | outcome [8] | Potency [9]

NCCOS(=O)(=O)O
inactive: outcome [1] | Potency [2] | Potency [3] | outcome [4] | Potency [5] | outcome [6] | Potency [7] | outcome [10] | Potency [9]

COC(=O)[C@@H](N)CCCN/C(N)=N/[N+](=O)[O-]
inactive: outcome [1] | Potency [2] | Potency [3] | outcome [4] | outcome [6] | Potency [7] | Potency [9]

NNCc1ccccc1
inactive: outcome [1] | Potency [2] | Potency [3] | outcome [4] | Potency [5] | outcome [6] | Potency [7] | Potency [9]

Cn1c(CCCC(=O)O)nc2cc(N(CCCl)CCCl)ccc21
inactive: outcome [1] | Potency [2] | Potency [3] | outcome [4] | Potency [5] | outcome [6] | Potency [7] | Potency [9]

CCN[C@H](C)Cc1cccc(C(F)(F)F)c1
inactive: outcome [1] | Potency [2] | Potency [3] | outcome [4] | Potency [5] | Potency [7] | Potency [9]

CCCCCCCC(=O)Cl
inactive: outcome [1] | Potency [2] | Potency [3] | outcome [4] | Potency [5] | outcome [6] | Potency [7] | Potency [9]

COP(=O)(O)OC
inactive: outcome [1] | Potency [2] | Potency [3] | outcome [4] | Potency [5] | outcome [6] | Potency [7] | Potency [9]

CC(O)CCl (centres undefined)
inactive: outcome [1] | Potency [2] | Potency [3] | outcome [4] | outcome [6] | Potency [7] | Potency [9]

CCCCOC(C)=O
inactive: outcome [1] | Potency [2] | Potency [3] | outcome [4] | Potency [5] | outcome [6] | Potency [7] | Potency [9]

ClCOCCl
inactive: outcome [1] | Potency [2] | Potency [3] | outcome [4] | Potency [5] | outcome [6] | Potency [9]

Cn1c(N)nc2c3cccnc3ccc21
inactive: outcome [1] | Potency [2] | Potency [3] | outcome [4] | Potency [5] | outcome [6] | Potency [7] | Potency [9]

Cc1cc(OC(=O)N(C)C)nn1C(=O)N(C)C
inactive: outcome [1] | Potency [2] | Potency [3] | outcome [4] | Potency [5] | outcome [6] | Potency [7] | Potency [9]

COc1ccc(C=O)cc1O
inactive: outcome [1] | Potency [2] | Potency [3] | outcome [4] | Potency [5] | outcome [6] | Potency [7] | Potency [9]

CC(C)N(Cc1ccccc1)C(=O)C(C)(C)C
inactive: outcome [1] | Potency [2] | Potency [3] | Potency [5] | outcome [6] | Potency [7] | outcome [8] | outcome [10] | Potency [9]

COc1ccc2c(C(=O)c3ccc(Cl)cc3)c(C)n(CC(=O)O)c2c1
inactive: outcome [1] | Potency [2] | Potency [3] | outcome [4] | outcome [6] | Potency [7] | Potency [9]

CC(C)(C)C(=O)Cl
inactive: outcome [1] | Potency [2] | Potency [3] | outcome [4] | Potency [5] | outcome [6] | Potency [7] | Potency [9]

CCN[C@@H](C)Cc1cccc(C(F)(F)F)c1
inactive: outcome [1] | Potency [2] | Potency [3] | outcome [4] | Potency [5] | outcome [6] | Potency [7] | Potency [9]

Cc1cccc2sc3nncn3c12
inactive: outcome [1] | Potency [2] | Potency [3] | outcome [4] | Potency [5] | outcome [6] | Potency [7] | Potency [9]

Clc1cc2c(cc1Cl)Oc1cc(Cl)c(Cl)cc1O2
inactive: activation [1] 7.23% [at 0.275 µM] | viability change, negative = cytotoxic [2] -3.41% [at 0.278 µM] | ratio activity, negative = inhibition [3] -14.9% [at 0.278 µM] | activity change, negative = inhibition [4] -0.544% [at 0.275 µM] | viability change, negative = cytotoxic [5] -3.37% [at 0.275 µM] | activity change, negative = cytotoxicity [7] -5.6% [at 0.275 µM] | activation [8] 3.98% [at 0.275 µM] | activity change, negative = inhibition [10] -1.31% [at 0.281 µM] | activity change, negative = cytotoxicity [9] -0.698% [at 0.275 µM]
